FH mod: Identification of activators of human fumarate hydratase by quantitative high-throughput screening | Fumarate hydratase, mitochondrial (Homo sapiens), P07954 | FH coupled MDH/diaphorase resazurin fluorescence, 15 min | Potency, µM (top dose mostly 79.9 µM), without a hit: at the top dose activity change, negative = inhibition, most hits filed as inhibitors | 54,000 tested, 0.22% active | AID 1347055, 2019; further: on the % scale 0 is the no-effect control and ±100 the full control effect; the screen sought activators but most active calls are inhibition curves; nearly all actives have a fitted effect of over 45% in size
Target sequence (P07954 whole entry, looked up): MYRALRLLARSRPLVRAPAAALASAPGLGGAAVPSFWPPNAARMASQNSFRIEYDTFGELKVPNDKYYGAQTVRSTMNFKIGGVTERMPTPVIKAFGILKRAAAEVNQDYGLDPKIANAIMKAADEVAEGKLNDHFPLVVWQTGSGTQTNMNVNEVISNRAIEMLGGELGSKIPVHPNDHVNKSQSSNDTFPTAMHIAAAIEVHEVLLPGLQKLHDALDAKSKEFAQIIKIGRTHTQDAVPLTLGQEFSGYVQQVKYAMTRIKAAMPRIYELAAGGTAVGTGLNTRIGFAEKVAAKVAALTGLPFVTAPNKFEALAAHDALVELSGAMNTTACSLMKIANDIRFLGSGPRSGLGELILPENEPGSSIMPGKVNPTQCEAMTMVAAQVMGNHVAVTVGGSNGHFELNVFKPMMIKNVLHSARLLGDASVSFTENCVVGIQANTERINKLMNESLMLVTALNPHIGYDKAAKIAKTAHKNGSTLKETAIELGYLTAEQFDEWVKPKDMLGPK
p53null 32C tox: selectivity test: cytotoxicity in p53 null cells, permissive temperature; H1299-neo p53 null cells, ATP luminescence, 24 h, 32C; Potency, µM (highest dose often 46.1 µM), for inactives: top-dose activity change, negative = cytotoxicity, usual class: cytotoxic; 55,000 tested, 0.62% active;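 further: 0% = DMSO only and -100% = full killing by 100 µM tamoxifen; nearly all actives have a fitted effect of over 55% in size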
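Cells lacking p53 (H1299-neo) are plated at 600 per well and allowed to settle overnight at 37C. Test compounds (up to 46 uM) are added and held 24 hours at 32C, then ATP is quantified by luminescence.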
p53null 39C tox: p53 null cell cytotoxicity, nonpermissive temperature; H1299 p53-null (neo) cells, 39C, ATPlite viability, 24 h; AID 904; Potency, µM (top dose mostly 46.1 µM), for the others: at the top dose activity, negative = cell killing, most hits filed as cytotoxic; 55,000 tested, 0.97% active;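 further: 0% = DMSO only and -100% = full killing by 100 µM tamoxifen; nearly all actives have a fitted effect of over 50% in size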
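ATP-luminescence viability readout (ATPlite, 20 min RT) after 24 hr compound treatment at 39C of H1299-neo or H1299-p53A138V cells; titration up to 46 uM; normalized to DMSO and 100 uM tamoxifen; Hill-fit AC50.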
GALC G270D act: enhancers of human galactocerebrosidase G270D mutant activity in cells; P54803; 145M-Twi-hGALC-G270D cells (Twitcher mouse brain line with human GALC G270D), HMU-beta-Gal fluorescence, 48 h; Potency, µM (doses to about 57.5 µM), usual class: activators; 45,000 tested, 0.1% active; AID 1159614; further: 0% is about no effect; nearly all actives have a fitted effect of over 65% in size
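Mutant human GALC (G270D), stably expressed in a Twitcher mouse brain cell line lacking endogenous GALC, is measured in live-treated cells via 6-hexadecanoylamino-4-methylumbelliferyl-β-galactoside hydrolysis (0.1 mM final, pH 5.2) with fluorescent detection.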
NTMT1 inh: blocks human N-terminal methyltransferase 1 activity; NTMT1 MTase-Glo SAH luminescence, purified enzyme; Potency, µM (top dose mostly 114 µM), for the others: at the top dose activity change, negative = inhibition, most hits filed as inhibitors; 59,000 tested, 2.5% active; AID 1645870;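 further: plate controls were DMSO vehicle for no effect and no enzyme for full effect; nearly all actives have a fitted effect of over 65% in size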
Target sequence (Q9BV86 whole entry, looked up): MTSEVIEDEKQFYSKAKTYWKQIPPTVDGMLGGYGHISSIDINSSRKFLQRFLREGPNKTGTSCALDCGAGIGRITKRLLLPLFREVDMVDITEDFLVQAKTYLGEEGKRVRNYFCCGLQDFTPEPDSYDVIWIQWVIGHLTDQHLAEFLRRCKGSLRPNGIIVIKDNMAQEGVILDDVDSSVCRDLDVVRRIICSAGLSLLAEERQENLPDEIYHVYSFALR
The depositor's hits bear a star; i = inactive; ? = inconclusive; / = not tested or not shown; ! = repeats disagree; [ ] = dose if it differs, or a comment. This excerpt belongs to a sample that is enriched for hits. The call rests on the fitted dose curve; in most records, active means well fitted curve in the direction sought with a large enough effect; inconclusive means small, poorly fitted or top-dose-only effect, or another doubt; inactive means no such curve, though single readings can be large; an effect the other way counts as inactive or inconclusive. Potency means the concentration at half of the fitted maximal effect.

SMILES	FH mod	p53null 32C tox	p53null 39C tox	GALC G270D act	NTMT1 inh
CC(C)OCCCNC(=O)c1cc2c(-c3ccc(Cl)cc3)nn(C)c2s1	?	-11%	-12%	i	?
CC(C)c1ccc(Nc2ncnc3c2nc2n3CCCC2)cc1	-8%	-9%	?	i	79µM*
CC1(C)CC[C@]2(C(=O)O)[C@H](O)C[C@]3(C)C(=CCC4[C@@]5(C)CC[C@H](O[C@@H]6OC[C@@H](O)[C@H](O)[C@H]6O)[C@@](C)(C(=O)O)C5CC[C@]43C)[C@@H]2C1 (some centres not stated)	9%[20.6 µM]	/	/	/	7%[12.6 µM]
COc1ccccc1/C=C/c1nc(C#N)c(N2CCCCC2)o1	-13%	7%	-17%	i	5%
O=C(Nc1ccccn1)c1cc2ccccc2o1	/	4µM*	5µM*	/	/
O=C1CC(c2ccc([N+](=O)[O-])cc2)=NN1c1ccccc1	-8%	/	/	/	-12%[57.5 µM]
C[C@@H]1N=C(N)NC(N(C)C)=N1	0%	/	/	/	1%
CCOc1ccc(/C=C/c2nc3ccccc3n2S(=O)(=O)c2cccc(Cl)c2)cc1	-17%	13µM*	6.3µM*	i	5µM*
CC(C)NCCCn1c(Sc2cc3c(cc2I)OCO3)nc2c(N)ncnc21	2%	/	/	/	-7%[57.5 µM]
FC(F)(F)c1cc(-c2ccc(CNc3nc(-c4ccncc4)nc4ccccc34)cc2)ccn1	/	/	/	/	5%[57.5 µM]
C=C(CCC1=C(C)[C@H]2[C@H](CC3[C@@H]4CC=C5C[C@@H](O)C[C@@H](O)[C@]5(C)C4[C@H](O)C[C@@]32C)O1)CO[C@@H]1O[C@H](CO)[C@@H](O)[C@H](O)[C@H]1O (some centres not stated)	6%[20.6 µM]	/	/	/	15%[12.6 µM]
O=C(CCCCCCNC(=O)c1cnc(N(c2ccccc2)c2ccccc2Cl)nc1)NO	/	/	/	/	14%
O=C(O)c1ccc(O)c2ncc(N3CCCCC3CCc3ccccn3)cc12 (configuration not stated)	/	/	/	/	15%
CCN1CCN(c2nc3c(S(=O)(=O)c4ccc(C)cc4)nnn3c3ccsc23)CC1	4%	2%	-4%	i	79µM*
O=C(O)c1cccc(CN2C(=O)/C(=C(\c3ccccc3)c3ccc(Cl)cc3)c3ccccc32)c1	?	/	/	/	28µM*
Cc1ccc(-c2cc(-c3ccccc3C)[nH]n2)c(O)c1	/	13µM*	-96%	/	/
COc1cccc(/C=C/c2nc(C#N)c(N3CCC(C(N)=O)CC3)o2)c1	-4%	-9%	-12%	25µM*	-3%
Cc1ccc(NC(=O)c2cc(S(=O)(=O)N3CCC(C)CC3)cn2C)cc1Cl	-4%	8%	8%	?	89µM*
CCCOCc1cc(CN2CCN(c3cccc(Cl)c3)CC2)c(O)c2ncccc12	?	-24%	0.32µM*	i	16%
CCN(CC)CCCNC(=O)CSc1c2c(nc3cc(Cl)ccc13)CCCC2	-23%	37%	13µM*	i	?
CCCCCCCCCCCCCCCC[n+]1ccccc1	-8%[53.3 µM]	/	/	i	22µM*
COc1ccc(CCNS(=O)(=O)c2c(C)nc3sc(C)cn3c2=O)cc1OC	-1%	6%	2%	i	0%
COC(=O)c1ccc2c(=O)n(CCCCCC(=O)N3CCN(c4cc(Cl)ccc4C)CC3)c(=O)[nH]c2c1	-20%	20µM*	-6%	i	5%
N#CC1=C2SCN(C3CCCCC3)CN2C(=O)CC1c1ccc(F)cc1 (configuration not stated)	-18%	4%	6%	i	25µM*
CC1=C2C3OC(=O)C(C)C3(O)CCC2(C)CCC1O (configuration not stated)	-4%	/	/	/	-10%[57.5 µM]
SMILES	FH mod	p53null 32C tox	p53null 39C tox	GALC G270D act	NTMT1 inh
Cc1ccc(OCCn2c(CCNC(=O)/C=C/c3ccccc3Br)nc3ccccc32)cc1	/	/	/	/	-8%
Cc1ccc(CCNC(=O)c2ccc3[nH]c(C)c(C)c3c2)cc1	35µM*	-7%	-2%	i	?
Cc1cccc(NC(=O)Cn2cc(C(=O)c3ccco3)c3ccccc32)c1C	1%	1%	-20%	i	79µM*
COc1ccc(OC)c(NC(=O)c2nc(S(=O)(=O)Cc3ccc(F)cc3)ncc2Cl)c1	-7%	?	25µM*	i	14%
COc1ccc2c(c1)CCc1c(C(=O)Nc3ccccc3C(F)(F)F)noc1-2	/	-11%	-18%	/	/
CCCCN1C(=O)C(O)(CC(=O)c2ccc(C(C)(C)C)cc2)c2ccccc21 (configuration not stated)	?	56%	20µM*	i	4%
O=C(/C=C/Nc1ccccc1F)c1cccs1	/	11µM*	/	/	/
CC1CCN(S(=O)(=O)c2cc(C(=O)NCc3ccc(N(C)C)cc3)n(C)c2)CC1	-5%	-7%	0%	i	89µM*
Cc1c(Cl)cccc1Nc1nc2ccc(C(=O)c3ccccc3)cc2n2cnnc12	-19%	-2%	3%	i	19%
CCOc1ccc(CCNC(=O)c2cc3sccc3n2Cc2ccc(Cl)c(F)c2)cc1OCC	/	/	/	/	19%
CC(C)=CCC(O)[C@](C)(O)C1[C@H](O)C[C@@]2(C)C3CC=C4C(C[C@H](O)[C@@H](O[C@@H]5O[C@H](CO)[C@@H](O)[C@H](O)[C@H]5O)C4(C)C)[C@]3(C)C(=O)C[C@]12C (some centres not stated)	1%[20.6 µM]	/	/	/	4%[12.6 µM]
Cc1ccc(CNC(=O)c2c[nH]n3c(=O)c(Cc4ccc(Cl)cc4)c(C)nc23)cc1	?	?	?	i	?
Fc1ccc(-n2ncc3c(NCCCN4CCOCC4)ncnc32)cc1	-2%	-12%	0%	i	1%
Cc1ccc(Cl)cc1NC(=O)c1cnc(N2CCCCC2)c2ccccc12	-19%	-2%	22%	i	89µM*
CC(C)OCCCNc1ncnc2sc3c(c12)CCCC3	-5%	-3%	-8%	i	50µM*
Fc1ccc(-c2nc(-c3c(F)cccc3F)[nH]c2-c2ccncc2)cc1	0%	/	/	/	?
Cc1ccc(OCCn2c(CCNC(=O)c3cccc4[nH]ccc34)nc3ccccc32)cc1	/	/	/	/	5%
CC(C)C(=O)Oc1ccc(CO)cc1[C@H](CCN(C(C)C)C(C)C)c1ccccc1	?	/	/	/	22µM*!
O=c1c2ccccc2nc2sc(Nc3cccc(Br)c3)nn12	/	/	/	/	44%
CCOC(=O)Nc1ccc(NCc2ccc(F)cc2)nc1N	13µM*!	/	/	i	?
CCC(C)C(=O)O[C@H]1C[C@](C)(O)[C@]23OC(C)(C)[C@H](C[C@H](OC(=O)c4ccccc4)[C@]2(COC(C)=O)[C@H]1OC(=O)C(C)CC)[C@H]3OC(C)=O (some centres not stated)	0%[20.6 µM]	/	/	/	10%[12.6 µM]
O=C(O)CC1CCC(c2ccc(-c3ccc4nc(C(=O)NCc5ccc(OC(F)(F)F)cc5)cn4c3)cc2)CC1 (configuration not stated)	0%	/	/	/	5%[57.5 µM]
COc1cc(NS(=O)(=O)c2ccc(NC(=O)c3ccc(OC)c(Br)c3)cc2)nc(OC)n1	?	3%	-7%	i	10%
COc1ccc(NC(=O)c2cnn3c(C)cc(C)nc23)cc1F	/	/	/	/	-1%
CCOc1ccc(NC(C)=O)cc1	6%[53.3 µM]	/	/	i	-10%[57.5 µM]

Screening results: PubChem BioAssay, National Center for Advancing Translational Sciences (NCATS)
